Among the data in PubChem BioAssay (NCI) are growth values, retold here.

Holding throughout (assay): NCI-60 one-dose screen, 48 h (100 = growth as untreated, 0 = no growth, -100 = all killed)
Holding throughout (settings): 10 µM

The test system of assay [1] is NCI-H23 lung.
Assay [2] deals with NCI-H226 lung.
In assay [3] the test system is NCI-H322M lung.
Assay [4] concerns HOP-62 NSCLC.
Assay [5] deals with NCI-H460 lung.
Assay [6] relates to HOP-92 NSCLC.
The test system of assay [7] is NCI-H522 lung.
Assay [8] concerns A549/ATCC NSCLC.
For assay [9], the system named is 786-0 renal.
For assay [10], the system named is COLO 205 colon.

This is part of a sample that, as a whole, favours compounds with a hit. Of some 83,000 tested, about 20% had one in any assay.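 Each cell line was grown in a 96-well plate and treated with one concentration of compound for 48 hours. Values below 10 were considered active.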 Values without a mark were called inactive. Calls of active or inactive are those of the source.

On to `CCOC(=O)C1=C(N)N(c2ccccc2)C2=C(C(=O)CC(C)(C)C2)C1c1ccccc1OC` (stereo not given), for which the growth in assay [1] is 98.3%; in [2], 101%; in assay [3], 94%; in assay [4], 102%; in assay [5] it was 115%; in assay [6] it was 114%. Moreover, the growth in assay [7] was 95.3%; in [8], 103%; in assay [9], 97.7%; in [10], 128%.

Consider `O=C(CSc1nnc(-c2c[nH]c3ccccc23)n1-c1ccccc1)c1ccccc1`, for which the growth is 44.9% in assay [1]; 4.48% (active) in assay [2]; 81.2% in [3]; 23.4% in assay [4]; 61.8% in assay [5]; 47% in assay [6]. Moreover, the growth is 71.6% in assay [7], 85.5% in [8], 29.6% in assay [9] and 93.4% in assay [10].

Regarding `CCCCSc1nc(Nc2ccc(/C(C)=N/NC(N)=S)cc2)c(C#N)c(-c2ccc(OC)cc2)n1`, the growth in [1] is 31.4%; in assay [2], -6.28% (active); in assay [3], 74.8%; in assay [4] it was 54.4%; in [5] it was 46.5%; in assay [6], -4.59% (active). Also, the growth in assay [7] is 85.7%; in [8], 47.4%; in assay [9] it was -71.5% (active); in [10], 125%.

Take `O=C(Nc1nc2ccc([N+](=O)[O-])cc2s1)Nc1ccccc1I`: the growth is -6.9% (active) in [1]; -7.84% (active) in assay [2]; -0.431% (active) in assay [3]; 7.62% (active) in [4]; 6.36% (active) in assay [5]; -28.1% (active) in [6]. Besides, the growth in assay [7] is -23.7% (active); in assay [8], 3.05% (active); in assay [9], 0.486% (active); in assay [10] it was -94.2% (active).

Regarding `CC(=O)Nc1ccc(-c2cn(-c3cccc(C(=O)Nc4cc(C(F)(F)F)cc(C(F)(F)F)c4)c3)nn2)cn1`, the growth in [1] was -68.6% (active); in assay [2] it was -68% (active); in assay [3], -15.6% (active); in [4] it was -61.1% (active); in [5] it was -71.6% (active); in assay [6], -52% (active). The growth in [7] is -11.2% (active); in [8], -26.1% (active); in assay [9], -42.8% (active); in [10], -62.2% (active).

For the compound `CCOP(=O)(OCC)O[C@H]1CCC(=O)[C@@H]2[C@H]1[C@H]1C[C@@H]3[C@@]4(C)CCCC(C)(C(=O)OC)[C@@H]4CC[C@@]23C=C1C(C)C` (stereo not given in full), the growth in [1] is 50.3%; in [2], 48.9%; in assay [3], 102%; in assay [4] it was 76.8%; in assay [5], 66.4%; in assay [6], 46.8%. For the same compound, the growth in [7] was 31.6%; in assay [8] it was 49.7%; in assay [9], 63.3%; in assay [10] it was 47.6%.

On to `CC(=O)NCC1=C(C)C=C2C(=O)[C@](C)(O)C3(CC3)C(C)=C21`, for which the growth in assay [1] is -76.6% (active); in assay [2] it was -72.2% (active); in assay [3] it was -30% (active); in [4], -54.4% (active); in assay [5], 4.33% (active); in assay [6], -14.1% (active). In addition, the growth in [7] was -64.8% (active); in [8] it was -50.3% (active); in assay [9], -40.8% (active); in [10] it was -81.4% (active).

With `CC(=C(c1ccc(OCCCN(C)C)cc1)c1ccc(OCCCN(C)C)cc1)c1ccccc1`, the growth in [1] is -97.9% (active); in assay [2], -81.5% (active); in assay [3] it was -100% (active); in assay [4] it was -90.5% (active); in assay [5], 3.15% (active); in assay [6] it was -76.4% (active). The growth in assay [7] was -84.6% (active); in [8], -73.1% (active); in [9] it was -44% (active); in assay [10], -85.9% (active).

For `CCOC(=O)C1=C(N)N(c2ccc(Cl)cc2)C2=C(C(=O)CC(C)(C)C2)C1c1ccc(N2CCOCC2)cc1` (stereo not given), the growth is 105% in assay [1]; 93.6% in [2]; 95.4% in assay [3]; 118% in [4]; 94% in [5]; 92.9% in assay [6]. Besides, the growth in [7] is 89.3%; in [8] it was 90%; in [9] it was 89.4%; in assay [10], 99.8%.

On to `CN(C)c1nc(NCCNS(=O)(=O)c2ccc(C(=O)/C=C/c3ccccc3)cc2)nc(Nc2ccc(F)cc2)n1`, for which the growth in [1] is 28.8%; in [2], 27.8%; in assay [3], 44.1%; in assay [4], 61.1%; in [5] it was 14.9%; in assay [6], -12.1% (active). The growth in assay [7] was 61.6%; in assay [8], 45.4%; in assay [9], -20.6% (active); in assay [10], 54%.

`O=C(c1ccc(O)cc1)C1[C@H](c2ccc(Br)cc2)[C@@H](c2ccccc2)NC12C(=O)Nc1ccccc12` (stereo not given in full): the growth in assay [1] is 7.68% (active); in [2] it was 43.5%; in [3], 51.6%; in assay [4], 39.4%; in assay [5] it was 2.57% (active); in assay [6], 8.1% (active). Also, the growth in [7] was 32.4%; in assay [8], 29.5%; in assay [9] it was 16.3%; in assay [10] it was -46.4% (active).

`C=C1CCC2C3(C)COC(c4c(F)cccc4F)OC3CCC2(C)C1C/C=C1/C(=O)OCC1O` (stereo not given): the growth in [1] was -46.8% (active); in [2], -11.2% (active); in assay [3], 37.5%; in assay [4] it was -13.7% (active); in assay [5] it was -22.3% (active); in [6], 4.64% (active). The growth in [7] was -67.7% (active); in [8], 10.1%; in assay [9], -77.6% (active); in assay [10], -35.8% (active).

As for `NC1=NC(c2ccccc2Cl)N=C(Nc2nn[nH]n2)N1` (stereo not given), the growth in [1] was 106%; in [2], 105%; in [3] it was 111%; in assay [4], 108%; in assay [5], 108%; in [6], 95.3%. For the same compound, the growth in [7] was 102%; in assay [8], 103%; in assay [9], 103%; in assay [10], 116%.
